Test results reported in PubChem BioAssay.
The source made the active and inactive calls. Unless noted, how the calls were made is not given here.

Legend:
[1] = compound effects on lung adenocarcinoma cell viability – A549, calcein-AM fluorescence, 48 h, basal, profiling panel (AID 1162); details: higher = more signal; further: test concentration not given here
[2] = compound effects on differentiated 3T3-L1 adipocyte viability – cell-based, 3T3-L1 adipocytes, calcein-AM fluorescence, 48 h, basal, profiling panel (AID 1163); details: 3T3-L1 adipocytes viability, higher = more signal; further: test concentration not given here
[3] = compound effects on hepatocellular carcinoma cell viability – HepG2, calcein-AM fluorescence, 48 h, basal, profiling panel (AID 1164); details: higher = more signal; further: test concentration not given here
[4] = compound effects on multiple myeloma cell viability – MM1S, calcein-AM fluorescence, 48 h, basal, profiling panel (AID 1165); details: higher = more signal;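 further: viability of MM1S multiple myeloma cells under basal unstimulated conditions; test concentration not given here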
[5] = calcein-AM signal in unstimulated myeloma cells – cell-based, calcein-AM fluorescence, 48 h, PK04 Diversity Set, profiling panel (AID 1166); details: RPMI8226 myeloma viability, higher = more signal;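 further: cells grown under basal conditions without added stimulus; test concentration not given here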
[6] = JC-1 mitochondrial signal, unstimulated HepG2 cells – cell-based, JC-1 fluorescence, 24 h, 100 nL compound, profiling panel (AID 1167); details: HepG2 mitochondrial potential, higher = more signal; further: test concentration not given here
[7] = JC-1 mitochondrial signal, unstimulated adipocytes – cell-based, JC-1 fluorescence, 3T3-L1 adipocytes, 24 h, 100 nL compound, profiling panel (AID 1168); details: JC-1 mitochondrial fluorescence, higher = more signal, called active from +8 up or from −8 down; further: test concentration not given here
[8] = JC-1 mitochondrial signal, unstimulated myeloma cells – cell-based, JC-1 fluorescence, RPMI8226, 24 h, 100 nL compound, profiling panel (AID 1169); details: JC-1 mitochondrial potential fluorescence, higher = more signal; further: test concentration not given here
[9] = JC-1 mitochondrial signal, unstimulated MM1S myeloma – cell-based, JC-1 fluorescence, 24 h, 100 nL compound, profiling panel (AID 1170); details: MM1S mitochondrial potential, higher = more signal; further: test concentration not given here
[10] = resazurin metabolic signal in A549 cells – cell-based, resazurin fluorescence, 24 h, PK04 Diversity Set, profiling panel (AID 1171); details: A549 viability, higher = more signal, called active from +8 up or from −8 down; further: test concentration not given here
[11] = resazurin metabolic signal in HepG2 cells – cell-based, resazurin fluorescence, 24 h, PK04 Diversity Set, profiling panel (AID 1172); details: HepG2 viability, higher = more signal; further: test concentration not given here
[12] = budding yeast growth changes without added modifier – OD600, strain BY4716, 24 h, basal condition, primary screen (AID 1173); details: S. cerevisiae BY4716 growth, OD600, 24 h; higher = more signal, called active from +8 up or from −8 down
[13] = viability profiling in MM1S myeloma cells – cell-based, resazurin fluorescence, basal, 24 h, PK04 Diversity Set, profiling panel (AID 1174); details: higher = more signal, called active from +8 up or from −8 down; further: test concentration not given here
[14] = molecular target: Dihydroorotate dehydrogenase (quinone), mitochondrial (Plasmodium falciparum (isolate 3D7)) (UniProt Q08210); test: inhibition of P. falciparum DHODH – biochemical, C-terminal His tag, absorbance 600 nm, primary screen (AID 1175); details: PfDHODH enzyme, DCIP absorbance 600 nm; higher = more signal, called active from +8 up or from −8 down;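 further: recombinant parasite enzyme with a five histidine tag at its C terminus; test concentration not given here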
Chain of Dihydroorotate dehydrogenase (quinone), mitochondrial (Plasmodium falciparum (isolate 3D7)) (Q08210 whole entry, looked up): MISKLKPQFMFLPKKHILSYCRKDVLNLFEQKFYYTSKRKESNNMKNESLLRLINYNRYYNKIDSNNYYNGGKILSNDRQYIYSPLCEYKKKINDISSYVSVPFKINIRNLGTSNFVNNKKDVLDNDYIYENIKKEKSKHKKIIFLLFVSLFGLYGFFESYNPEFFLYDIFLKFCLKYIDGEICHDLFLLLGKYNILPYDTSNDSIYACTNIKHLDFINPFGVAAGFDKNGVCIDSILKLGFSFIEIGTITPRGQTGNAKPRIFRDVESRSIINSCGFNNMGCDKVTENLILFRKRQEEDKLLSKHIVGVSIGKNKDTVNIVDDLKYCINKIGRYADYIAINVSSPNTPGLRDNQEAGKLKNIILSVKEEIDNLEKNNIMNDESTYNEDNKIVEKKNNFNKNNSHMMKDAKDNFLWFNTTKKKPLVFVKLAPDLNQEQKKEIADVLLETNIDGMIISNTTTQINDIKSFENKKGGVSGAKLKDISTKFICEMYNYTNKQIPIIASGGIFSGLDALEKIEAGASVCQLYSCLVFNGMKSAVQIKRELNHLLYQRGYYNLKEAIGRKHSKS

[15] = inhibition of PAO1 biofilm formation – strain PAO1, LB-PBS medium, absorbance 600 nm, primary screen (AID 1176); further: test concentration not given here; details: P. aeruginosa PAO1 growth/biofilm, A600, 12 h; higher = more signal
[16] = growth modulation of vineyard yeast isolate – strain RM11-1a, OD600, basal, 24 h, primary screen (AID 1177);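 further: cultures grown under basal conditions with no added stressor; test concentration not given here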; details: S. cerevisiae RM11-1a growth, OD600, 24 h; higher = more signal, called active from +8 up or from −8 down
[17] = growth of efflux-deficient E. coli DRC39 – strain DRC39, OD650, 24 h, E. coli filamentation inducers, primary screen (AID 1178);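 further: growth measured as culture turbidity by optical density at 650 nm; test concentration not given here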; details: E. coli DRC39 acrAB, higher = more signal, called active from +8 up or from −8 down
[18] = growth of efflux-deficient E. coli DRC39 – strain DRC39, OD650, 48 h, E. coli filamentation inducers, primary screen (AID 1179);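 further: screen aims at cell division blockers that make cells filament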; details: E. coli DRC39 delta-acrAB growth, higher = more signal, called active from +8 up or from −8 down
[19] = viability profiling in RPMI8226 myeloma cells – cell-based, resazurin fluorescence, basal, 24 h, PK04 Diversity Set, profiling panel (AID 1180); details: higher = more signal;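 further: RPMI8826 multiple myeloma cell line at 5000 cells per well; test concentration not given here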
[20] = molecular target: E3 ubiquitin-protein ligase XIAP (Homo sapiens) (UniProt P98170); test: small molecules binding XIAP protein – biophysical, small-molecule microarray, fluorescence 635 nm, primary screen (AID 1181); details: higher = more signal;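 further: score merges 667 nm emission and signal to noise over triplicate slides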
Chain of E3 ubiquitin-protein ligase XIAP (Homo sapiens) (P98170 whole entry, looked up): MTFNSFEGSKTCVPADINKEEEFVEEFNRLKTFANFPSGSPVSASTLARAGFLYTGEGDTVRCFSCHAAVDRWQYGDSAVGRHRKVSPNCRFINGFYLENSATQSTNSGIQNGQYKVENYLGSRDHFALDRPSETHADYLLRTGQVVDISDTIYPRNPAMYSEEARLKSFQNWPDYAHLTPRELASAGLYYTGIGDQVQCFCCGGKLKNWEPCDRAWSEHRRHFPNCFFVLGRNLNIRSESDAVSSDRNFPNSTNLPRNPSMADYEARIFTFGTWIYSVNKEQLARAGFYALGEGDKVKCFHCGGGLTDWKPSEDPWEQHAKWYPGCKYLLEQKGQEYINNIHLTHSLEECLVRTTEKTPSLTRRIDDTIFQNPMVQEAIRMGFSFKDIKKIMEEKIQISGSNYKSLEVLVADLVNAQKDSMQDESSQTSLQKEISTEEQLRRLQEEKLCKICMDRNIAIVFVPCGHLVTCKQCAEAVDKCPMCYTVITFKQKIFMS

SMILES	z-score [1]	z-score [2]	z-score [3]	z-score [4]	z-score [5]	z-score [6]	z-score [7]	z-score [8]	z-score [9]	z-score [10]	z-score [11]	z-score [12]	z-score [13]	composite z-score [14]	z-score [15]	z-score [16]	z-score [17]	z-score [18]	z-score [19]	composite z-score [20]
COc1ccc([Si](C)(C)[C@H]2[C@H](CCO)O[C@@]3(C(=O)N(Cc4ccccc4)c4ccc(NC(=O)[C@H](C)O)cc43)[C@@H]2C)cc1	-1.88	-1.49	-4.52	-2.62	-4.31	-2.86	0.364 (inactive)	-0.961	-2.39	-3.18 (inactive)	-4.02	0.478 (inactive)	-7.25 (inactive)	1.18 (inactive)	1.7 (inactive)	4.58 (inactive)	1.23 (inactive)	0.723 (inactive)	-5.45	0.0153
COc1cc(Cc2cc3c(c(CCc4ccccc4)n2)[Si](C(C)C)(C(C)C)O[C@H]3c2ccccc2)cc(OC)c1OC	-4.59	-0.515	-3.15	-3.14	-3.71	-3.44	0.0754 (inactive)	-0.548	-0.663	-1.24 (inactive)	-0.877	-17.2 (active)	-0.489 (inactive)	-0.435 (inactive)	0.113 (inactive)	-0.234 (inactive)	-0.264 (inactive)	-0.65 (inactive)	-0.163	0.355
C=C1C(=O)C=C2CN(C(=O)c3ccccc3)[C@@](Cc3ccc(F)cc3)(C(=O)OC)[C@@H]12	-3.89	-1.94	-5.62	-3.36	-4.73	-3.92	3.42 (inactive)	-0.764	-2.82	-7 (inactive)	-6.48	-11.8 (active)	-9.98 (active)	-1.67 (inactive)	0.439 (inactive)	-2.19 (inactive)	0.322 (inactive)	-1.8 (inactive)	-7.28	0.154
[N-]=[N+]=NCc1ccccc1[C@H]1OC(c2ccc(OCCCO)cc2)=N[C@@]1(CCS(=O)(=O)c1ccccc1)C(=O)NCCN1CCOCC1	1.69	-0.328	1.14	-1.03	0.511	0.418	-0.221 (inactive)	-0.556	-0.801	0.0651 (inactive)	-0.152	0.256 (inactive)	0.285 (inactive)	0.12 (inactive)	1.13 (inactive)	-0.199 (inactive)	-0.178 (inactive)	-0.35 (inactive)	0.548	-0.115
C[N+](C)(C)CCCC[C@@H]1NC(=O)[C@H]2C[C@@H](C(=O)O)[C@@H](c3ccc(O)cc3)N2C1=O	0.434	0.291	0.0336	-3.12	0.442	1.93	-0.301 (inactive)	-0.2	-1.26	0.554 (inactive)	0.363	-1.58 (inactive)	1.03 (inactive)	-0.406 (inactive)	0.475 (inactive)	-0.944 (inactive)	1.38 (inactive)	1.57 (inactive)	0.925	-0.0595
CCCCC(=C=CC[C@@H](O)c1ccc(OCCO)cc1)CCO	1.39	-0.0802	0.016	-0.64	0.796	0.0677	-0.214 (inactive)	-0.0377	1.03	1.46 (inactive)	1.02	-4.12 (inactive)	1.54 (inactive)	-2.3 (inactive)	-0.0585 (inactive)	0.271 (inactive)	1.34 (inactive)	0.672 (inactive)	1.3	0.794
C=CCOC(=O)[C@H]1[C@@H]2C(=O)O[C@@H](c3ccccc3)[C@@H](c3ccccc3)N2[C@@H](c2ccc(OCCOC(=O)[C@H]3C[C@H]4C(=O)NCC(=O)N4[C@H]3c3cccc(OCCO)c3)cc2)[C@]12C(=O)Nc1ccc(I)cc12	0.0164	0.656	0.902	-0.223	0.491	-0.777	-0.00167 (inactive)	-0.554	-1.28	0.592 (inactive)	-0.199	1.18 (inactive)	0.265 (inactive)	0.603 (inactive)	1.88 (inactive)	1.5 (inactive)	-0.274 (inactive)	0.765 (inactive)	0.973	0.0431
COC(=O)C(CC#Cc1ccc2c(c1)[C@]1(C(=O)N2)[C@H](C(=O)N2CCN(c3ncccn3)CC2)[C@H]2C(=O)O[C@H](c3ccccc3)[C@H](c3ccccc3)N2[C@@H]1c1ccc(O)cc1)C(=O)OC	0.489	-0.569	1.24	0.142	-2.03	-0.921	0.00989 (inactive)	-1.09	-0.205	-0.423 (inactive)	-0.146	0.586 (inactive)	0.235 (inactive)	-15.3 (active)	1.67 (inactive)	1.25 (inactive)	0.167 (inactive)	0.26 (inactive)	-1.47	0.309
